This passage reports outcome results from PubChem BioAssay AID1117359 (Southern Research Institute, 2015).

Each structure is given as a SMILES string. In all, about 1,500 compounds went through this assay and about 460 (31%) were called active.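 How the source made its calls: active means viability at or below 80% at any tested concentration, marking the compound as toxic; inactive means the rest.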 A selection follows. Where a call stands in place of a potency, no number is given. Potency and affinity values are given separately.

The assay is described as follows: THP-1 cell cytotoxicity, dose response, cytotoxicity control for Vif-APOBEC3G degradation inhibitor project, THP-1 cells (AID 1117359). The following applies: THP-1 viability, CellTiter-Glo luminescence, 72 h; series mostly up to 40 µM. (In general: Cellular ATP, detected with luciferase, serves as a proxy for viable cell number.)
For the molecule `CCOC(=O)C1=C(COC(=O)/C=C/c2ccco2)NC(=O)NC1C` (stereo not drawn), the result was inactive. Turning to `Cc1ccc(NC(=O)CN2C(=O)N/C(=C/c3ccco3)C2=O)cc1`, the result was inactive.

For `C=CC1=C(C(=O)O)N2C(=O)C(NC(=O)Cc3ccccc3)C2SC1` (stereo not drawn), the molecule was classed as inactive. The same measure for `Cc1cc(C(=O)NCCCN2CCCC2=O)no1`: “inactive”; for `CCOC(=O)C1=C(c2ccccc2)NC(=O)NC1c1cc(Cl)c(O)c(OC)c1` (stereo not drawn): “inactive”; for `Cc1nc(-c2noc(-c3ccccc3Cl)n2)c(C(F)(F)F)o1`: “inactive”. The result for `COc1cccc(CC(=O)N2CCCC(CO)(Cc3ccc(F)cc3F)C2)c1` (stereo not drawn) reads “inactive”. Turning to `COc1ccc(/C=N/NC(=O)CN2CCN(Cc3ccccc3)CC2)cc1Br`, the call was inactive. The result for `O=C(COc1ccc([N+](=O)[O-])cc1)NC(C(=O)O)C(O)c1cccc([N+](=O)[O-])c1` (stereo not drawn) reads “inactive”; that for `COc1cc(NC(=O)CSCC(=O)N(C)C2CCCCC2)cc(OC)c1`, “inactive”; that for `O=C(O)COc1ccc2c(c1)O/C(=C\c1ccco1)C2=O`, “inactive”. Turning to `CC(C)(C)OC(=O)N1CCN(c2ccc([N+](=O)[O-])cc2)CC1`, the molecule was classed as inactive. The same measure for `O=C(NC(=O)N1CCN(c2ccc([N+](=O)[O-])cn2)CC1)c1c(Cl)cccc1Cl`: “inactive”; for `CCc1ccccc1NC(=S)N(Cc1ccc(OC)cc1)CC1CCC(C(=O)O)CC1` (stereo not drawn): “inactive”. The same measure for `O=C(Cn1c(NCCO)nc2ccccc21)NCC(F)(F)F`: “inactive”; for `COc1cc(C(=O)NNC(=S)NCc2ccco2)cc(OC)c1OC`: “inactive”; for `Cc1ccc(C(CC(=O)NCc2ccco2)c2ccccc2)c(O)c1` (stereo not drawn): “inactive”. The result for `Cc1ccc(C(=O)N/C(=C/c2cccnc2)C(=O)NCc2ccco2)cc1` reads “inactive”. `O=C(O)CSc1c2c(nc3cc(C(=O)Nc4cccc(C(F)(F)F)c4)ccc13)CCC2`: the result was inactive. The result for `COc1cc(/C=C2/C(=O)c3cccc([N+](=O)[O-])c3C2=O)c(Br)cc1O` reads “inactive”. The result for `CCN(CC)c1ccc(NC(=O)CCS(=O)(=O)c2ccc(Br)cc2)c(C)c1` reads “inactive”. The result for `CCOC(=O)C(C)N1C(=O)S/C(=C\c2ccc(-c3ccccc3C(=O)O)o2)C1=O` (stereo not drawn) reads “inactive”; that for `CCN(CC)Cc1cc(O)c(CN(CC)CC)cc1O`, “inactive”.

With `CNC[C@H](O)c1ccc(O)c(O)c1`, the molecule was called inactive.

In the case of `COc1cccc(NC(=O)CSc2nnc(-c3ccco3)c(-c3ccco3)n2)c1`, the outcome was inactive.

In the case of `CCOC(=O)CNc1nc2ccccc2n2c(C)nnc12`, the outcome was inactive. The same measure for `COc1cc(NCCCNC(C)C)c2nccc(C)c2c1`: “inactive”. The result for `COc1cc(CC(=O)NCC(C)(C)N2CCOCC2)cc(OC)c1OC` reads “inactive”; that for `C[C@H](NC(=O)c1ccco1)C(=O)Nc1cccc([N+](=O)[O-])c1`, “inactive”. The result for `COc1ccc(OC)c(N2C(=O)[C@@H]3C(c4ccccc4Cl)=NO[C@@H]3C2=O)c1` reads “inactive”; that for `CCN(C(=O)CN1CCN(c2ccc(O)cc2)CC1)c1c(N)n(Cc2ccccc2)c(=O)[nH]c1=O`, “inactive”. `COC1=C(Br)C(=O)c2nc(C)ccc2C1=O`: the molecule was classed as inactive. The result for `CCOc1cccc(=O)c2c(C)n(CC(=O)c3ccccc3)c(C)c12` reads “inactive”.

In the case of `COc1ccc(CNS(=O)(=O)c2cc(Br)cc3c2N(C(C)=O)C(C)C3)cc1` (stereo not drawn), the call was inactive. The same measure for `Cc1[nH]n(-c2nc(-c3ccccc3F)cc(=O)[nH]2)c(=O)c1CCO`: “inactive”; for `COc1cc2ccccc2cc1C(=O)N1CCN(c2ccccc2O)CC1`: “inactive”; for `O=[N+]([O-])c1ccc2c(c1)S(=O)c1ccccc1-2` (stereo not drawn): “inactive”. The same measure for `C/C(=N\Nc1ccc([N+](=O)[O-])cc1[N+](=O)[O-])c1cc2c(ccc3ccccc32)oc1=O`: “inactive”. The result for `CC1=Nc2cccc3cccc(c23)N1` reads “inactive”; that for `CCS(=O)(=O)N1CCN(C(=O)c2cccc3ccccc23)CC1`, “inactive”; that for `O=c1c(O)cccc2cc(O)c(O)c(O)c12`, “inactive”. Consider `CC12CCC(C(=O)Nc3ccc(Br)cn3)(OC1=O)C2(C)C` (stereo not drawn), for which the result was inactive.

Take `COc1ccc(S(=O)(=O)N2CCC(C(=O)NCc3cccnc3)CC2)cc1Cl`: the molecule was called inactive. The result for `O=C(Nc1ccc(C(=O)N2CCOCC2)cc1)c1ccccc1[N+](=O)[O-]` reads “inactive”. The same measure for `O/C=c1\ccc2cccc3nc(C(F)(F)F)nc1c23`: “inactive”; for `Cc1ccc(C)c(NC(=S)NCc2ccccc2)c1`: “inactive”; for `Cc1ccc(C(=O)NNS(=O)(=O)c2ccccc2[N+](=O)[O-])cc1`: “inactive”. The result for `CN(C)c1ccc(N2C(=O)CSC2=S)cc1` reads “inactive”; that for `CC(C)C(C)NC(=O)COc1ccc(S(=O)(=O)N2CCOCC2)cc1Cl` (stereo not drawn), “inactive”; that for `O=C1CC(Nc2ccc(N3CCOCC3)cc2)C(=O)N1CCc1ccccc1` (stereo not drawn), “inactive”. Take `O=C(CNC(=O)c1ccc(Cl)cc1Cl)OCc1nnc(-c2ccccc2Br)o1`: the result was inactive. The same measure for `CCOC(=O)/C=C1\SC(C)C(=O)N1CC(=O)N(CCC#N)c1ccccc1` (stereo not drawn): “inactive”. The same measure for `CC(C)CC(NC(=O)/C(=C/c1ccco1)NC(=O)c1ccc(Br)o1)C(=O)O` (stereo not drawn): “inactive”; for `CCC(C)(C)NC(=O)C(c1ccc(F)cc1)N(Cc1ccco1)C(=O)c1cnccn1` (stereo not drawn): “inactive”. The result for `O=C(CCN1CCN(c2ccccc2)CC1)N/N=C/c1ccc(O)c(O)c1O` reads “inactive”. For the molecule `O=C(Cc1csc(N2CCOCC2)n1)N/N=C/c1ccc(O)c(O)c1O`, the call was inactive. The same measure for `CC1CCCN(CC(O)CN2CCN(CC(O)CN3CCCC(C)C3)C(C)C2)C1` (stereo not drawn): “inactive”; for `COC(=O)c1ccccc1NC(=O)CCS(=O)(=O)c1ccc(Br)cc1`: “inactive”; for `COc1cccc(NC(=O)CN(C)C(=O)CCCc2nc3ccccc3s2)c1`: “inactive”.

Regarding `COC(=O)C1=C(O)/C(=C\c2ccc(CNC(=O)C(=O)Nc3ccc(C)c(C)c3)o2)N=C1C`, the call was inactive.

In the case of `Cc1cn(C2CCCCO2)c(=O)[nH]c1=O` (stereo not drawn), the result was inactive. As for `O=C(CCCN1C(=O)/C(=C\c2ccco2)SC1=S)Nc1ccc2ccccc2c1`, the result was inactive. With `CC(=C\c1ccco1)/C=C1/SC(=S)N(CC(=O)O)C1=O`, the molecule was classed as inactive. The same measure for `COC(=O)c1ccccc1NC(=O)CNC(=O)c1ccc(OC)cc1`: “inactive”; for `COc1ccc(NC(=O)c2cccnc2C(=O)O)c(OC)c1`: “inactive”. The result for `COc1ccc(CNC(=O)c2sc3nc4c(c(C(F)(F)F)c3c2N)CCC4)cc1OC` reads “inactive”. The result for `O=C(O)c1c2c(nc3ccc(Cl)cc13)CCC2` reads “inactive”; that for `Cc1ccc(C(c2nnnn2CC2CCCO2)N2CCN(C)CC2)cc1` (stereo not drawn), “inactive”.
